Bioassay records from PubChem.
sPLA2-III inh: human group III sPLA2 inhibitors, primary screen, biochemical, QFRET, BODIPY PC-A2 liposome substrate | inhibition, % at 12.2 µM | hit rate 0.56% among 370,000 | QFRET BODIPY PC-A2 liposome hydrolysis, fluorescence | Group 3 secretory phospholipase A2 (Homo sapiens), Q9NZ20;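 active means inhibition above mean plus 3 SD of compounds lying within the high and low control bounds, cut at about 19% in these data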;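 further: 0% = median of test compound wells and 100% = no enzyme DMSO wells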
Target sequence (Q9NZ20 whole entry, looked up): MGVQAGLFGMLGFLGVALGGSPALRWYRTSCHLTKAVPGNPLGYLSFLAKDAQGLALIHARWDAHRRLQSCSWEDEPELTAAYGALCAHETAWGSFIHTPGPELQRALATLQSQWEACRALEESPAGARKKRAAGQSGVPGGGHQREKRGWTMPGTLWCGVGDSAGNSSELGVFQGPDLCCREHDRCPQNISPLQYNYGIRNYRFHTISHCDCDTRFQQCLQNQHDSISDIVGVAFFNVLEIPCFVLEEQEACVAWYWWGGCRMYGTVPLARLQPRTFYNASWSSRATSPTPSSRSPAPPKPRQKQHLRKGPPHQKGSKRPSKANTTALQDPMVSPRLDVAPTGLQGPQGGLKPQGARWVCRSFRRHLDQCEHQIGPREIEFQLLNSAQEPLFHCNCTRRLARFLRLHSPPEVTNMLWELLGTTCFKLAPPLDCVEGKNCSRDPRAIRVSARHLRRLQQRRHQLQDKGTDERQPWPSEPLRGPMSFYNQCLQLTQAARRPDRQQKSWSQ
MsrA inhibitor: bovine MsrA enzyme inhibitors, primary screen, biochemical, absorbance, HTS; Methionine sulfoxide reductase A (Bos taurus); purified bovine MsrA, absorbance read-out; inhibition, % at 15.5 µM; hit rate 0.75% among 360,000; in the data active means inhibition above about 4.5%;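 further: 0% = vehicle wells with enzyme and 100% = reference inhibitor wells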
bovine MsrA act: bovine MsrA enzyme activators, primary screen, biochemical, absorbance, HTS. purified bovine MsrA, absorbance read-out. activation, % at 10.6 µM. hit rate 0.3% among 360,000. AID 602163, 2012; in the data active means activation above about 7.5%;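 further: 0% = vehicle and 100% = reference activator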
rCAG binder: binders of r(CAG) RNA repeats, primary screen, biochemical, fluorescence | AID 651821, 2012 | hit rate 1.3% among 370,000 | inhibition, % at 3 µM | r(CAG) RNA repeat, TO-PRO-1 dye displacement fluorescence;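 active means inhibition above the plate cutoff, the mean of all test compounds on that plate plus 3 SD, cut at about 35% in these data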;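 further: 0% = DMSO alone and 100% = 100 µM mitoxantrone as full dye displacement; higher means more dye released from RNA so lower well fluorescence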
rCAG bind conf: small molecules binding CAG repeat RNA – biochemical, fluorescence, confirmation | inhibition, % at 3 µM | shares compounds with rCAG binder | r(CAG) RNA repeat, TO-PRO-1 dye displacement fluorescence | hit rate 70% among 4,300;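 active means inhibition above a per-plate cutoff, the mean inhibition of sample wells plus 3 SD, cut at about 35% in these data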;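 further: loss of TO-PRO-1 fluorescence as compound displaces dye from 1x1 AA loop RNA; 0% = DMSO only wells and 100% = 100 µM mitoxantrone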
dCAG dye counter: displacement of TO-PRO-1 from CAG DNA duplex, counter-screen for rCAG RNA repeat binder project, biochemical, fluorescence, TO-PRO-1 dye, d(CAG) DNA oligo; shares compounds with rCAG binder; d(CAG) DNA oligo TO-PRO-1 dye displacement; inhibition, % at 3 µM; hit rate 94% among 4,300; AID 652068, 2013;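 active means inhibition above its plate's cutoff, the mean test-well inhibition plus 3 SD, cut at about 4.8% in these data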;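 further: 0% = DNA dye mix with DMSO and 100% = 100 µM mitoxantrone; hits displace the dye from DNA and so lower well fluorescence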
DNA CAG DR: inhibitors of DNA CAG/GTC TO-PRO-1 complex, dose response, counter-screen for rCAG RNA repeat binder project, biochemical, fluorescence, TO-PRO-1 dye | shares compounds with rCAG binder | DNA CAG/GTC duplex TO-PRO-1 dye displacement fluorescence | IC50, µM | hit rate 20% among 250 | AID 686960, 2013; in the data active means IC50 below about 10 µM
An asterisk follows results filed as active; i = inactive; / = no result shown. The list is not random: actives were taken first. Their share in the collection is about 2.8%.

SMILES | sPLA2-III inh | MsrA inhibitor | bovine MsrA act | rCAG binder | rCAG bind conf | dCAG dye counter | others
O=C(Nc1cccc(Cl)c1)c1cc(N=Nc2ccc([N+](=O)[O-])cc2Cl)ccc1O | 8.5 | 0.8 | -4.3 | 20.3 | / | /
CC1(C(=O)NS(=O)(=O)c2ccc(Cl)cc2)CCN1C(=O)C1(c2ccc(Cl)cc2)CCC1 (stereo not drawn) | -26.6 | 0.3 | 1.2 | 55.3* | 55.6* | 18.1*
Cc1cccc(N(C(=O)CNC(=O)c2ccco2)C(C(=O)NC2CCCC2)c2ccncc2)c1C (stereo not drawn) | -0.5 | -0.4 | -2.6 | -3.7 | / | /
CC(/C=C1\SC(=S)N(NS(=O)(=O)c2ccc(C)cc2)C1=O)=C\c1ccccc1 | 2.5 | 1.4 | -2.5 | 61.6* | 86.7* | 60.0*
CCOc1ccc(-n2c(SCC(=O)Nc3ccc(S(=O)(=O)Nc4cc(C)nc(C)n4)cc3)nnc2-c2ccco2)cc1 | -35.5 | / | / | 40.4* | 39.7* | 13.9*
N#C/C(=C\c1ccc([N+](=O)[O-])o1)C(=O)Nc1ccc(F)cc1 | -11.7 | 0.2 | -3.4 | 51.6* | 29.6 | 14.0*
Cc1cc(C)c2nc(NNC(=O)c3cc(=O)c4ccccc4o3)sc2c1 | 3.8 | 0.5 | 2.0 | 72.9* | 82.3* | 48.6*
Cc1ccc(N2CC(C(=O)Nc3nnc(SCCC4OCCO4)s3)CC2=O)cc1C (stereo not drawn) | -18.2 | -0.5 | -3.1 | 6.9 | / | /
CC1(C(=O)NS(=O)(=O)c2ccc(Cl)cc2)CCN1C(=O)c1ccccc1CCc1ccccc1 (stereo not drawn) | -18.9 | 0.9 | -12.8 | 44.7* | 58.5* | 19.6*
COc1ccc(S(=O)(=O)NC(=O)C2(C)CCN2C(=O)Cc2ccc(C(C)(C)C)cc2)cc1 (stereo not drawn) | -15.2 | -1.2 | -1.6 | 41.6* | 24.9 | 4.8*
CCOC(=O)C1=C(C)N=c2s/c(=C/c3ccc(OCC(=O)O)cc3)c(=O)n2C1c1ccc(F)cc1 (stereo not drawn) | -34.4 | 1.0 | -0.6 | 68.6* | 76.9* | 35.7*
O=S(=O)(c1ccc(Cl)c(NC(=S)Nc2ccccc2N2CCOCC2)c1)N1CCOCC1 | 6.5 | 0.8 | -4.2 | 0.9 | / | /
CN1C(=O)/C(=C/c2ccc(-c3ccccc3[N+](=O)[O-])o2)SC1=Nc1ccc(Cl)c(C(=O)O)c1 | -3.0 | 0.0 | -2.5 | 43.4* | 84.9* | 50.8*
Cc1c(CCC(=O)NCC(=O)NCC(=O)O)c(=O)oc2cc3oc4c(c3cc12)CCCC4 | -1.8 | 1.7 | -2.2 | 13.9 | / | /
Cc1ccc(S(=O)(=O)Nc2nc(C)c(C(=O)NNS(=O)(=O)c3cc(C)ccc3C)s2)cc1 | -20.4 | 1.1 | -3.2 | 54.3* | 59.2* | 21.8*
O=C(CN1CCN(c2ccccc2F)CC1)NC(=O)NCc1ccco1 | -1.8 | 0.1 | -5.8 | 3.5 | / | /
CCOC(=O)c1sc(N2C(=O)C(O)=C(C(=O)c3ccc(C)o3)C2c2cccc([N+](=O)[O-])c2)nc1C (stereo not drawn) | -5.6 | 1.0 | -3.5 | 54.5* | 78.2* | 42.0*
CC(=O)NS(=O)(=O)c1ccc(N=c2ssc3c2-c2cc(C)ccc2NC3(C)C)cc1 | -12.0 | 1.6 | -2.0 | 48.3* | 45.2* | 16.1*
COc1ccc(Cl)cc1NC(=O)CSc1nc(C)cc(C)n1 | -3.3 | -0.7 | -3.0 | -6.0 | / | /
S=c1[nH]nc(-c2cccs2)n1/N=C/c1c(Cl)cccc1Cl | -15.9 | 3.4 | -0.2 | 49.9* | 43.8* | 10.3*
COCCCn1c(=O)/c(=C\c2cccc(OC)c2OC)s/c1=C(/C#N)C(=O)Nc1ccc(C(=O)O)cc1 | -14.6 | 2.3 | 0.1 | 52.4* | 73.0* | 34.1*
O=C(O)c1[nH]c2ccccc2c1-c1ccccc1 | -3.5 | -1.1 | -3.5 | 7.2 | / | /
Cc1ccc(S(=O)(=O)NC(=O)C2(C)CCN2C(=O)C2(c3ccc(Cl)cc3)CC2)cc1 (stereo not drawn) | -5.2 | -1.7 | -6.8 | 57.1* | 28.8 | 5.7*
CCOc1ccc(N(C)S(=O)(=O)c2ccc3[nH]cc(C(=O)NCC(OC)OC)c(=O)c3c2)cc1 | -17.7 | 0.0 | 4.5 | 15.3 | / | /
O=c1cc(O)c2sc(Nc3ccc(Cl)c(F)c3)nc2[nH]1 | 3.3 | 2.0 | 0.2 | 29.6 | / | /
SMILES | sPLA2-III inh | MsrA inhibitor | bovine MsrA act | rCAG binder | rCAG bind conf | dCAG dye counter | others
CC(=O)c1ccc2c3c(ccc([N+](=O)[O-])c13)CC2 | 7.9 | 1.9 | -2.8 | -0.3 | / | /
N=C1/C(=C\c2ccc(OC(=O)c3ccco3)cc2)C(=O)N=C2SC(N3CCCCC3)=NN12 | -14.0 | 0.4 | -5.8 | 40.0* | 33.2 | 10.6*
Cc1ccnc(NC(=O)CC(NC(=O)c2ccccc2Cl)c2ccccc2)c1 (stereo not drawn) | 9.3 | 3.4 | -2.3 | 0.9 | / | /
COc1cc(NS(=O)(=O)c2ccc(N/C=C(\C#N)c3nc4ccccc4o3)cc2)nc(OC)n1 | -26.8 | 4.2 | -3.9 | 68.5* | 67.3* | 31.1*
Cc1ccc(NC(=S)NNc2ccc(C(=O)O)cc2[N+](=O)[O-])cc1C | 1.0 | 0.9 | -4.6 | 35.4* | 22.9 | 10.1*
O=C(N/N=C/c1ccccc1)c1n[nH]c2c1CCCC2 | 5.8 | -2.6 | -7.7 | -2.0 | / | /
Cc1ccc(F)c(S(=O)(=O)NC(=O)C2(C)CCN2C(=O)Cc2ccc(-c3ccccc3)cc2)c1 (stereo not drawn) | -25.8 | -0.4 | -1.3 | 60.1* | 55.1* | 18.2*
CCOc1cc(/C=C2\C(=N)N3N=C(S(=O)(=O)CC)SC3=NC2=O)ccc1OC(=O)c1ccco1 | -14.4 | 1.6 | -3.9 | 41.8* | 84.4* | 51.4*
CCCCn1c(N)c(N(CCOC)C(=O)CC(NC(=O)c2ccccc2Cl)c2ccccc2)c(=O)[nH]c1=O (stereo not drawn) | 0.6 | -0.6 | -4.4 | 4.0 | / | /
COc1ccc(NC(=O)Nc2nc3ccccc3s2)cc1 | -11.7 | -0.4 | -5.0 | 48.3* | 15.3 | 18.3*
O=C(NCC(c1ccco1)N1CCCC1)c1cn(Cc2ccccc2)nc1-c1ccccc1 (stereo not drawn) | -13.5 | 0.1 | -2.9 | 6.1 | / | /
Cn1c(=O)[nH]c(=O)c2c1nc(SCCN1CCOCC1)n2CCCc1ccccc1 | 5.4 | 0.1 | -8.4 | 1.6 | / | /
